Vif-A3F inh – qHTS for Inhibitors of Vif-A3F Interactions: qHTS; hit rate 0.2% among 390,000; HeLa A3F-eYFP + Vif (tagged APOBEC3F with the HIV-1 protein that degrades it), YFP fluorescence increase; Potency, µM (top dose mostly 46.1 µM), for inactives: at the highest dose activity, negative = active; also: potency is read from the fitted curve at half-maximal effect; % of control where 0% means no effect; nearly all actives have a fitted effect of over 65% in size
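HeLa cells stably expressing A3F-eYFP plus Vif, plated and incubated overnight at 37 deg C, then exposed to compounds overnight at 37 deg C. Blocked degradation read as raised yellow fluorescence (Ex 488/Em 500-530).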
PKM2 act – qHTS Assay for Activators of Human Muscle isoform 2 Pyruvate Kinase | purified PKM2, Kinase-Glo ATP luminescence, activation; response scale: 0% is enzyme alone, no compound | AID 1631, 2009 | Pyruvate kinase PKM (Homo sapiens), P14618 | hit rate 0.34% among 260,000 | Potency, µM (series often up to 57.5 µM), for the others: top-dose activation, usual class: activators; also: potency is read from the fitted curve at half-maximal effect; % is scaled to controls: 0 for no effect and ±100 for the full control effect; nearly all actives have a fitted effect of over 55% in size
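Kinase-Glo luminescence reports ATP generated from ADP (0.1 mM) and PEP (0.5 mM) by purified hPK-M2 after 1 h at room temperature, pH 7.2 imidazole buffer; intermediate enzyme activity allows detecting inhibitors and activators.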
RGS12 GoLoco inh – qHTS Assay for Inhibitors of RGS12 GoLoco Motif Activity (Red Fluorophore). Gai1:RGS12 GoLoco peptide FP, rhodamine, 10 min. Potency, µM (titrated, usually from 61.6 µM), for inactives: at the highest dose activity, negative = inhibition, hits mostly inhibitors. hit rate 0.44% among 230,000. AID 880, 2007; active = well fitted inhibition curve with a large enough effect, not every such curve was filed as active; inactive = no such curve, though single readings can be large or run the other way; also: potency is read from the fitted curve at half-maximal effect; % is scaled to controls: 0 for no effect and ±100 for the full control effect; nearly all actives have a fitted effect of over 30% in size
Target sequence (P63096 whole entry, looked up): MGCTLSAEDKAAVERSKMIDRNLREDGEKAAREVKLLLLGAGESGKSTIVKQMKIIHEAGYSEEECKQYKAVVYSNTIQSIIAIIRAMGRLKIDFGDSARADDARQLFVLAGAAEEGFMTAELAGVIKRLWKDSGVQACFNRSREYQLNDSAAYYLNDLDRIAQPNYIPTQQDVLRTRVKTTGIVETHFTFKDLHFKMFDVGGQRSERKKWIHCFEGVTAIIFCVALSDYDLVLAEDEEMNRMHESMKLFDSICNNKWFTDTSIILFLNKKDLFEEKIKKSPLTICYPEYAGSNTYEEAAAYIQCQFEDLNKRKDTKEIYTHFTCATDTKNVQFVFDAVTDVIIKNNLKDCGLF
GCN5L2 inh – qHTS Assay for Inhibitors of GCN5L2; Potency, µM (highest dose often 58.9 µM), for inactives: at the top dose activity change, negative = inhibition, hits mostly inhibitors; AID 504327, 2011; hit rate 0.21% among 390,000; GCN5L2 HAT assay, ThioGlo1 CoA-SH fluorescence; also: potency is read from the fitted curve at half-maximal effect; % is scaled to controls: 0 for no effect and ±100 for the full control effect
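qHTS, 1536-well. 20nM enzyme, pH 7.5 HEPES/EDTA/Tween-20 buffer; 15 min compound preinc., RT. Start: 75uM H3(1-25), 70uM AcCoA, 50uM ThioGlo1. Read Ex340/Em540 at t=0 (autofluorescence flag) and t=20 min.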
Vif-A3G inh – qHTS for Inhibitors of Vif-A3G Interactions: qHTS. DNA dC->dU-editing enzyme APOBEC-3G (Homo sapiens), Q9HC16. HeLa A3G-eYFP + Vif (tagged APOBEC3G with the HIV-1 protein that degrades it), YFP fluorescence, overnight. Potency, µM (highest dose often 46.1 µM), for the others: top-dose activity, negative = active, actives largely listed as inhibitors. hit rate 0.076% among 410,000. AID 602310, 2012; also: potency is read from the fitted curve at half-maximal effect; % is scaled to controls: 0 for no effect and ±100 for the full control effect; nearly all actives have a fitted effect of over 60% in size
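HeLa cells stably expressing Vif and C-terminally eYFP-tagged A3G, seeded overnight at 37 deg C, then exposed to compound by pintool overnight at 37 deg C. Rise in yellow fluorescence (Ex 488/Em 500-530, Acumen) marks blocked Vif-driven A3G degradation.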
IL-2 act – qHTS of IL-2 Activators. hit rate 0.065% among 360,000. activation, % (series mostly up to about 46 µM). IL-2 activation reporter assay, cell-based qHTS; stimulated with anti-CD3/CD4/CD28 beads; in transgenic mouse T cells; in the data active = activation above about 50%; inconclusive = mostly about 30% to 49%; also: 0% is about no effect
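Unstimulated transgenic mouse T cells, 750 per well, received compound and, after 60 minutes, anti-CD3/anti-CD4 bead plus anti-CD28 stimulation. EGFP and DsRed were quantified after 18 hours.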
An asterisk follows results filed as active; i = inactive; u = inconclusive; x = no result shown; ! = not confirmed by another sample. This is a sample that favours compounds with a hit; in the whole collection about 0.77% have one here. Unless noted, calls follow the shape of the dose curve; as a rule, active = well fitted curve in the direction sought with a large enough effect; inconclusive = small, poorly fitted or top-dose-only effect, or another doubt; inactive = no such curve, though single readings can be large; an effect the other way counts as inactive or inconclusive.

SMILES | Vif-A3F inh | PKM2 act | RGS12 GoLoco inh | GCN5L2 inh | Vif-A3G inh | IL-2 act
Cc1[nH]c2ccccc2c1C(=O)C(=O)N1CCCc2ccccc21 | -1% | 1% | -11% | -13% | -19% | 0
COC(=O)CCCCCCCCCC[N+]1(C)CCCCC1 | 0% | -4% | 11µM* | -6% | 0% | 0
Cc1c(Br)c([N+](=O)[O-])nn1CC(=O)Nc1ccc2nc3n(c(=O)c2c1)CCCC3 | 0% | x | x | 2% | -1% | -2
CCNS(=O)(=O)c1ccc(NC(=O)c2ccc(Cn3cc([N+](=O)[O-])cn3)o2)cc1 | 17% | 18µM* | 7% | -14% | -8% | 0
CCCCN(C(=O)c1ccc([N+](=O)[O-])s1)c1c(N)n(CCCC)c(=O)[nH]c1=O | 13µM* | x | x | -3% | -17% | 0
CC[N+]1(CC(O)COC2CC(C)CC(C)(C)C2)CCOCC1 (centres undefined) | -1% | -7% | 5.6µM* | -8% | 1% | 0
CC1(C)CC(=O)c2cc(C#N)c(=O)n(-c3ccc(Cl)cc3)c2C1 | -4% | x | x | -7% | -4% | x
COc1cccc(NC(=O)CN(C)CC(=O)Nc2ccc(Cl)cc2[N+](=O)[O-])c1 | 2% | 3.2µM* | 1% | -7% | 1% | -4
CCCCN1C(=O)C2Cc3c([nH]c4ccccc34)CN2C1=S (centres undefined) | -528% | 8% | 1% | -1% | 8.9µM* | -1
Cc1ccc(C)c(Oc2ccc(S(=O)(=O)N3CCN(C)CC3)cn2)c1 | -3% | x | x | 2% | -1% | 0
CCOn1c(=O)c(-c2cc3ccccc3o2)[n+]([O-])c2ccccc21 | 5% | 1% | 6% | 0% | 7% | 52*
O=C(NCc1cccnc1)c1cc(-c2ccco2)on1 | -6% | 22µM* | -9% | 1% | 2% | -3
CC(=O)c1c(C)[nH]c(C(=O)Nc2ccc(C)c(S(=O)(=O)Nc3ccc(C)cc3C)c2)c1C | -5% | 18µM* | 2% | -26% | -8% | -4
O=C(CSc1nc(=O)n2cc(Cl)ccc2n1)Nc1ccc2c(c1)OCCO2 | 7% | x | x | u | -2% | -1
Cc1[nH]c2ccccc2c1C(=O)CN1C(=O)C(=O)N(C2CCCC2)C1=O | -2% | 2% | 9% | -9% | 0% | -3
Cc1ccc(/C=C2\SC(=S)N(CCC(=O)NNC(=O)c3cccc(O)c3)C2=O)cc1 | -5% | x | x | -14% | -5% | 0
COc1ccc2c(CC(=O)NCC3CCC(C(=O)O)CC3)cc(=O)oc2c1 (centres undefined) | -1% | 8% | -7% | -2% | -5% | 0
CCOc1ccccc1CNC(=O)CCc1cn(CC)c2ccccc12 | 2% | x | x | -3% | -4% | -3
O=S(=O)(O)c1cc(O)c2c(O)c(N=Nc3cc(Cl)ccc3O)c(S(=O)(=O)O)cc2c1 | 11% | x | x | -11% | -2% | 0
CN1CCc2c(sc3c2C(=O)NC(c2ccc(-c4ccc(Cl)cc4)o2)N3)C1 (centres undefined) | 28µM* | -4% | 16% | -3% | u | -2
CCOc1cc(/C=C2/SC(=S)N(CC3CCCO3)C2=O)ccc1O (centres undefined) | 22µM* | -5% | 331% | 0% | -15% | u
O=C1NC(=S)S/C1=C/c1ccc(N2CCOCC2)o1 | i | -55% | 0% | -20% | 11µM* | 1
CCOC(=O)c1c(NC(=O)c2cc(-c3cccc(OC)c3)on2)sc2c1CCCC2 | 0% | x | x | -21% | 3% | x
O=C(Nc1ccc(Cl)cn1)c1cccc(S(=O)(=O)N2CCCCCC2)c1 | 0% | x | x | x | 20µM* | -1

Compound activity deposited in PubChem BioAssay by National Center for Advancing Translational Sciences (NCATS).
